From PubChem BioAssay
Cruzain Triton = qHTS Assay for Promiscuous and Specific Inhibitors of Cruzain (with detergent). hit rate 0.43% among 200,000. Potency, µM, for the others: max response, negative = inhibition, usual class: inhibitors. purified cruzain, Z-FR-AMC fluorescence, 0.01% Triton. Cruzipain (Trypanosoma cruzi), P25779;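 note: plate controls were neutral wells for no effect and buffer without enzyme for full effect; nearly all actives have a fitted effect of over 40% in size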
Target sequence (P25779 123-467 limits assumed): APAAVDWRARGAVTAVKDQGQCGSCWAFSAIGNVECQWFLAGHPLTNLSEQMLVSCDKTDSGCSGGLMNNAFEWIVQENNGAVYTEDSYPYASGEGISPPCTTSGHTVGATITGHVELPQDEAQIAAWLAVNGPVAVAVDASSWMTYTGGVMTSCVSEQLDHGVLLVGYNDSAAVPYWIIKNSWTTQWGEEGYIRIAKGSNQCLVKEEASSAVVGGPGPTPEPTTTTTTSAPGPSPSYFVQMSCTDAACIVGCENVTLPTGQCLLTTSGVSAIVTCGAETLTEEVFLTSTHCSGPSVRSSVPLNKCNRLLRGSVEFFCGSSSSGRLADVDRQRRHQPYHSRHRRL
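Cysteine protease activity tested under reducing, mildly acidic conditions (100 mM sodium acetate pH 5.5, 5 mM DTT) plus 0.01% Triton X-100. Cruzain 1.5 nM; substrate Z-FR-AMC 2 uM; 15 min compound preincubation at room temperature.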
Cruzain noTriton = qHTS Assay for Promiscuous and Specific Inhibitors of Cruzain (without detergent); Cruzipain (Trypanosoma cruzi), P25779; purified cruzain, Z-FR-AMC fluorescence, no detergent; Potency, µM, for the others: max response, negative = inhibition, hits mostly inhibitors; hit rate 2.3% among 200,000; AID 1476, 2009;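 note: plate controls were enzyme without inhibitor for no effect and buffer without enzyme for full effect; nearly all actives have a fitted effect of over 40% in size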
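Purified cruzain at 1.5 nM, pre-incubated 15 min with compound at room temperature in 100 mM sodium acetate pH 5.5, 5 mM DTT, 0.00005% Triton X-100. Reaction started with 2 uM Z-FR-AMC; AMC fluorescence increase over 60 s gives rate.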
Active calls of the source: *; ? = inconclusive; ! = not active in a repeat. Only some compounds are listed: those with a hit (about 2.6% of all), similar ones and a draw of the others. Calls come from the whole dose curve; as a rule, active = well fitted curve in the direction sought with a large enough effect; inconclusive = small, poorly fitted or top-dose-only effect, or another doubt; inactive = no such curve, though single readings can be large; an effect the other way counts as inactive or inconclusive. Potency is the fitted concentration of half-maximal effect.

SMILES	Cruzain Triton	Cruzain noTriton
Cc1nc2cc(-c3ccc(Cl)cc3)nn2c(C)c1CCC(=O)N1CCN(c2ccccc2)CC1	3.1%	-2.8%
O=S(=O)(Nc1ncnc2sc3c(c12)CCC3)c1ccc2ccccc2c1	-4.6%	31.6µM*
CCOC(=O)c1c(NC(=O)C2CCCN(S(=O)(=O)c3ccccc3)C2)sc2c1CCCC2 (stereo not given)	-2.9%	?
Cc1ccc(CNC(=O)c2oc3ccc(S(=O)(=O)N4CCC(C)CC4)cc3c2C)cc1	-4.6%	-18.6%
CCOc1ccc(C(=O)Nc2cccc(NC(=O)c3ccc(C(C)(C)C)cc3)c2)cc1Br	1.1%	7.94µM*
Cc1c(Cc2ccc3c(c2)OCO3)sc(NC(=O)c2ccccc2)c1C(N)=O	-2.7%	25.1µM*
CC(C)(c1cc(Br)c(OCC(Br)CBr)c(Br)c1)c1cc(Br)c(OCC(Br)CBr)c(Br)c1 (stereo not given)	-2.3%	-7.7%
Nc1ccc(S(=O)(=O)NCCS(=O)(=O)O)cc1	5.7%	8.6%
COCCOC(=O)c1c(C)n(S(=O)(=O)c2ccc(C)cc2)c2ccc(NS(=O)(=O)c3ccc(C)cc3)cc12	-2.6%	10µM*
N#Cc1c(NC(=O)Cn2cnc3ccccc3c2=O)oc(-c2ccccc2)c1-c1ccccc1	1.3%	25.1µM*
COc1ccc(C2C(C#N)=C(N)N3C(=C2C#N)Sc2ccccc23)cc1 (stereo not given)	-6.5%	6.31µM*
CCCCOc1cccc(C2c3c(-c4cc(C)ccc4O)n[nH]c3C(=O)N2CCOC)c1 (stereo not given)	-16.8%	10.4%
CCOc1cccc(NC(=O)CSc2nc(C)c3c(c2C#N)CCCC3)c1	4.3%	7.94µM*
Cc1ccc2c(c1)c(=O)c(S(=O)(=O)c1ccc(F)cc1)cn2CC(=O)Nc1ccc2c(c1)OCO2	-6.0%	-29.0%
Cc1ccccc1OCc1nc2ccccc2n1Cc1ccccc1Cl	-8.0%	-4.5%
O=C1CN(C(=O)c2ccc(Cl)cc2Cl)C(c2ccc(F)cc2)c2cc(F)ccc2N1 (stereo not given)	-5.1%	3.0%
O=C(NCCc1cccc(Cl)c1)c1ccc(Cl)c([N+](=O)[O-])c1	-5.5%	-17.9%
Cc1ccnc(SCC(=O)Nc2oc(-c3ccccc3)c(-c3ccccc3)c2C#N)n1	-1.0%	?
Cc1ccc(NC(=S)N2CCCC(c3nc4ccc(C)cc4[nH]3)C2)c(C)c1 (stereo not given)	?	-26.0%
CCCCc1c(O)nc(SCC(=O)Nc2ccc3c(c2)CCC3)[nH]c1=O	-17.4%	20µM*
CN1CCN(c2ccncc2S(=O)(=O)N2CCN(C)CC2)CC1	1.8%	3.0%
Cc1ccc(NC(=O)COC(=O)CNC(=O)c2ccc(Br)cc2)c(C)c1	14.1µM*	15.8µM*
COc1cc2c(cc1NC(=O)C(C)Oc1ccccc1)oc1ccccc12 (stereo not given)	-8.8%	-13.6%
CSCCC(NC(=O)c1ccc([N+](=O)[O-])cc1Cl)C(=O)OCC(=O)C12CC3CC(CC(C3)C1)C2 (stereo not given)	28.2µM*	25.1µM*
O=C(NCc1cccc(Cl)c1)c1cc2c(s1)-c1ccccc1SC2	-6.4%	25.1µM*
SMILES	Cruzain Triton	Cruzain noTriton
COc1ccc(/C=C(\C#N)C(=O)OCC(=O)NCc2ccccc2)cc1	-10.3%	31.6µM*
CCOC(=O)CNS(=O)(=O)c1ccc(C)cc1	-1.5%	-5.2%
c1cncc(CNc2ncncc2-c2ccc3c(c2)OCO3)c1	7.0%	-4.2%
Cc1ccc(C)c2[nH]c(=O)c(CN(Cc3cccs3)C(=S)NCc3ccco3)cc12	-1.8%	20µM*
COc1ccc(Oc2coc3cc(OC(=O)c4cccs4)ccc3c2=O)cc1	-0.6%	-26.8%
CCCC(=O)NC(NC(=S)Nc1ccc(N=Nc2ccccc2)cc1)C(Cl)(Cl)Cl (stereo not given)	-4.5%	-29.4%
O=C(/C=C/NNC(=O)c1ccccc1)c1ccc(Br)cc1	-7.5%	?
CN(Cc1ccccc1)C(=O)Nc1ccc2c(c1)N(C)C(=O)c1ccccc1S2	-6.8%	?
CCOC(=O)c1cc2c(=O)n3ccccc3nc2n(C(C)C)c1=NC(=O)c1cc2ccccc2o1	5.6%	?
CCOc1ccc(-c2cc(NC(=O)Nc3ccccc3Cl)c(C(=O)OC)s2)cc1	-4.2%	-26.4%
COc1ccc2[nH]c(=O)c(CN(Cc3cccs3)S(=O)(=O)c3cccc4nsnc34)cc2c1	-0.8%	31.6µM*
O=C(OC1Cc2c(O)cc(O)cc2OC1c1cc(O)c(O)c(O)c1)c1cc(O)c(O)c(O)c1 (stereo not given)	-7.3%	-16.1%
N#Cc1cc(C(=O)c2cc(Cl)ccc2O)cn(-c2ccccc2)c1=O	-8.9%	-19.4%
COc1ccccc1NC(=O)CSc1nc(N)cc(N)n1	5.4%	-3.6%
COc1ccc(C(=O)N(Cc2ccco2)Cc2ccco2)cc1	-1.8%	-8.5%
CC1Cc2cc(S(=O)(=O)NCc3ccc(F)cc3)ccc2N1C(=O)C1CCC1 (stereo not given)	2.5%	-5.1%
COCCNc1nc(C)nc2c1nc(-c1ccccc1)n2C1CCN(Cc2ccccc2)C1 (stereo not given)	1.7%	5.5%
Cc1nc(-c2cccc(NS(=O)(=O)c3ccc4ccccc4c3)c2)cs1	-1.4%	25.1µM*
CC(=O)Nc1ccc(-c2cc(-c3ccc(NC(C)=O)cc3)nc(-c3ccc(NC(C)=O)cc3)n2)cc1	?	31.6µM*
Cc1cccc(N2CCN(C(=O)Cn3nc(C)c4sc5ccccc5c4c3=O)CC2)c1C	-6.3%	-21.4%
COc1ccccc1Cn1c(CNS(=O)(=O)c2cccc([N+](=O)[O-])c2)nc2cccnc21	-1.1%	-7.9%
CC1=C(C(=O)Nc2ccccc2)C(c2ccco2)C(C#N)=C(SCC(=O)OC(C)C)N1 (stereo not given)	-8.9%	-8.6%
COc1ccc(NC(=O)c2ccc3c(c2)N(Cc2cccc(Cl)c2)C(=O)c2ccccc2S3(=O)=O)cc1Cl	-0.2%	3.16µM*
COCCn1c(-c2cc(OC)c(OC)c(OC)c2)nc2nc3ccccc3nc21	5.0%	-3.7%
Cc1ccc(-c2cc(C(=O)OCC(=O)Nc3cc(C)on3)c3ccccc3n2)c(C)c1	-2.1%	5.1%
SMILES	Cruzain Triton	Cruzain noTriton
COc1cc(-c2[o+]c3cc(O)cc(O)c3cc2O)cc(O)c1O	-1.3%	-6.7%
Nc1nccc(Nc2ccc(S(N)(=O)=O)cc2)n1	-3.4%	0.8%
CN(C/C=C\c1ccccc1)Cc1cccc2ccccc12	-8.7%	-16.3%
C=CCn1c(O)c(C2=c3ccccc3=NC2=O)s/c1=N/c1nccs1	-4.6%	7.9%
C=CCN1C(=O)/C(=C\c2ccc(Cl)cc2)N=C1SCC(=O)NC1CCCCC1	1.0%	10µM*
Cc1ccc(C)c(NC(=S)NC(NC(=O)Cc2ccccc2)C(Cl)(Cl)Cl)c1 (stereo not given)	4.2%	25.1µM*
CCN1CCN(S(=O)(=O)c2ccc3ccccc3c2)CC1	2.0%	7.3%
CCN(CC)C(=O)Cn1c(=O)n(CCCCCC(=O)NCc2ccc3c(c2)OCO3)c(=O)c2sccc21	-1.1%	4.1%
CC(C)CNC(=O)COC(=O)CNC(=O)c1cc(Cl)cc([N+](=O)[O-])c1	10µM*	7.94µM*
Oc1ccc(C2Nc3cccc4cccc(c34)N2)c(O)c1	?	15.8µM*
C/C(=N/N=C1/NC(=O)CC(C(=O)O)S1)c1ccccc1 (stereo not given)	-3.9%	2.3%
Clc1cccc(Cl)c1/C=N\Nc1nccs1	-2.3%	?
O=C(Cc1ccc(Br)cc1)NC1CCCCC1	-5.6%	4.2%
O=C(NC(=S)Nc1ccccc1N1CCCC1)c1ccc(-c2cccc([N+](=O)[O-])c2)o1	-9.9%	5.01µM*
